Consider 40 compounds from PubChem BioAssay (Tox21).

Inconclusive results are not listed. A call without a number means that no potency is given here. The source made the active and inactive calls. Calls come from the whole dose curve; as a rule, active = well fitted cell-killing curve with a large enough effect in the repeat runs; inconclusive = weak or mixed curves, or effect the other way; inactive = flat fitted curve, though single readings scatter.
Potency is the fitted concentration of half-maximal effect.

This assay in a line: qHTS assay to identify small molecule antagonists of the estrogen related receptor signaling pathway with the pleiotropic PPARgamma coactivator (PGC) cell viability counter screen (AID 1224822;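 note: viability read after 17.5 h compound exposure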). Conditions: ERR/PGC reporter cell line viability counter screen; series mostly up to 46.1 µM. The source says:
National Center for Advancing Translational Sciences [NCATS]
NIH Chemical Genomics Center [NCGC]
U.S. Environmental Protection Agency [EPA]
National Institutes of Environmental Health Sciences [NIEHS]
National Toxicology Program [NTP]
U.S. Food and Drug Administration [FDA]
Estrogen related receptors (ERRs), the first orphan nuclear receptors discovered, play an important role in the control of cellular energy metabolism. ERRs are required for high-energy production in response to the environmental challenges. The pleiotropic PPARgamma coactivator (PGC) is a major partner of ERR and a key regulator in energy homeostasis. Together they have been implicated in the etiology of metabolic disorders such as Type 2 diabetes and metabolic syndrome. ERR-alpha was also identified as an adverse marker for breast cancer progression; ERR-alpha-positive tumors have a poor prognosis. To screen and to identify environmental compounds that perturb the ERR and PGC/ERR signaling pathways could provide valuable information for potential therapeutic or preventive measures in the treatment of metabolic disease. To differentiate true PGC/ERR antagonists or agonist from cytotoxic substances, the assay is multiplexed with cell viability assay.
Tox21 Assay Protocol Summary:
The PGC/ERR cells were dispensed at 2,000 cells/5 ul/well in 1536-well white plates using a Multidrop dispenser. After the assay plates were incubated at a 37 C/5% CO2 incubator for 6 hours, 23 nL of compounds dissolved in DMSO, positive and negative controls or DMSO only was transferred to the assay plate by a pin tool. The plates were incubated at 37 C for 17.5 hours. 1 ul/well of CellTiter-Fluor reagent was added into the assay plates using a Flying Reagent Dispenser. After 30 min incubation at 37 C/5% CO2, the fluorescence intensity in the plates was measured using a ViewLux plate reader.
For orientation: qHTS replaces the single test concentration by a dilution series.
`CN1CCN(c2nc3cc(C(F)(F)F)ccc3n3cccc23)CC1`: the Potency entry is “inactive”.

Regarding `N[C@@H](CCC(=O)N[C@H](CSN=O)C(=O)NCC(=O)O)C(=O)O`, the Potency result was “inactive”.

Take `N[C@H](C(=O)O)c1cc(O)cc(O)c1`: the Potency result was “inactive”.

As to `CC(C)(C)c1ccc(/C=C/C(=O)Nc2ccc3c(c2)OCCO3)cc1`, the Potency result is “inactive”.

For the compound `CCCCCCCCCCCCCCCCCCOC[C@H](COP(=O)([O-])OCC[N+](C)(C)C)OC`, the Potency result is “inactive”.

As to `CCCc1c(-c2ccc(O)cc2)nn(-c2ccc(O)cc2)c1-c1ccc(O)cc1`, the Potency entry is “inactive”.

Regarding `CO[C@H]1O[C@@H]2O[C@]3(C)CC[C@@H]4[C@@H](C)CC[C@H]([C@H]1C)[C@]24OO3`, the Potency result was “inactive”.

`COc1cc(CC(=O)O)ccc1O`: the Potency entry was “inactive”.

Turning to `CC(C)NC[C@H](O)c1ccc(O)c(O)c1`, the Potency entry is “inactive”.

Take `O=C(O)CNC(=O)C(CS)Cc1ccccc1` (stereo not given): the Potency result was “inactive”.

Consider `NOCC(=O)O`, for which the Potency entry is “inactive”.

Turning to `CCCCCCCCCC[Si](C)(C)CCC(=O)NC(Cc1ccc(C)cc1)c1ccccc1` (stereo not given), the Potency entry was “inactive”.

`CCCN(CC1CC1)c1nc(C)nc(Nc2c(Cl)cc(Cl)cc2Cl)c1Cl`: the Potency entry was “inactive”.

Consider `O=c1c(O)c(-c2cc(O)c(O)c(O)c2)oc2cc(O)cc(O)c12`, for which the Potency result is “inactive”.

With `COc1ccc(/C=C2\COc3ccc(C)cc3C2=O)cc1O`, the Potency result is “inactive”.

`Nc1ncnc2n[nH]c(Nc3ccc(F)cc3)c12`: the Potency entry is “inactive”.

Regarding `CN1C2CC(OC(=O)[C@H](CO)c3ccccc3)CC1C1OC12` (stereo not given in full), the Potency entry is “inactive”.

`O=C1Cc2c([nH]c3ccc(Br)cc23)-c2ccccc2N1`: the Potency result is “inactive”.

Take `COC(=O)C(N)Cc1ccc(Cl)cc1` (stereo not given): the Potency result was “inactive”.

For `O=C(c1ccc2c(c1)OCCO2)N1CCCCC1`, the Potency result was “inactive”.

In the case of `CC(C)(C=O)Cc1cc(C(C)(C)C)c(O)c(C(C)(C)C)c1`, the Potency entry was “inactive”.

On to `CC1CC2C3CCC4=CC(=O)C=C[C@]4(C)[C@@]3(F)[C@@H](O)C[C@]2(C)[C@@]1(O)C(=O)CO` (stereo not given in full), for which the Potency entry is “inactive”.

`Nc1ncnc2c1nc(Sc1ccc(Cl)cc1)n2[C@H]1OC2COP(=O)(O)O[C@@H]2C1O` (stereo not given in full): the Potency result was “inactive”.

For the compound `c1ccc(CN2CCC3(CCCc4ccccc43)CC2)cc1`, the Potency entry was “inactive”.

Take `CC1(C)CCC=[N+]1[O-]`: the Potency result was “inactive”.

As for `Cc1nc(N=Nc2ccc(C(=O)O)cc2)c(COP(=O)(O)O)c(C=O)c1O`, the Potency result is “inactive”.

Regarding `CC(C)(C)NCC(O)COc1nsnc1N1CCOCC1` (stereo not given), the Potency result was “inactive”.

`Cc1ccc(S(=O)(=O)N[C@@H](Cc2ccccc2)C(=O)CCl)cc1`: the Potency is 26.6 µM (active).

Turning to `CCCCCCCCc1ccc(-c2ccc(C(=O)O)cc2)cc1`, the Potency result was “inactive”.

With `N#CC(C#N)=C(N)/C(C#N)=C/c1ccc(O)cc1`, the Potency entry was “inactive”.

Consider `NC(CCCP(=O)(O)O)C(=O)O` (stereo not given), for which the Potency result is “inactive”.

Consider `CSC(=N)N`, for which the Potency result is “inactive”.

In the case of `COC(=O)C(C)(N)Cc1ccc(O)cc1` (stereo not given), the Potency result was “inactive”.

As for `CCCCC[C@H](CC(=O)NO)C(=O)N[C@H](C(=O)N1CCC[C@H]1CO)C(C)C`, the Potency result was “inactive”.

For the compound `O=C(c1ccc(OCCCc2cnc[nH]2)cc1)C1CC1`, the Potency result is “inactive”.

Take `NC(N)=NC(N)=Nc1cccc(Cl)c1`: the Potency result is “inactive”.

For `O=C(O)C1CN(CCCP(=O)(O)O)CCN1` (stereo not given), the Potency result is “inactive”.

Take `NCC1OC(OC2C(O)[C@@H](OC3C(O)C(N)CC(N)C3OC3OC(CO)C(O)C(O)C3N)O[C@@H]2CO)C(N)C(O)C1O` (stereo not given in full): the Potency result is “inactive”.

Take `NC[C@@H]1O[C@H](c2ccccc2)Cc2c1ccc(O)c2O`: the Potency result was “inactive”.

As to `CC(C)[C@@H]1CC[C@@H](C)C[C@@H]1P(=O)(c1ccccc1)c1ccccc1`, the Potency entry was “inactive”.
